The values that follow come from PubChem BioAssay (Tox21).

Assay [1] can be described thus: Nuclear factor erythroid 2-related factor 2/antioxidant responsive element (Nrf2/ARE) small molecule agonists: qHTS cell viability counter screen in human keratinocytes (AID 1919968; active = well fitted curve in the direction sought with a large enough effect in the repeat runs; an effect the other way counts as inactive or inconclusive; also: nearly all actives have a fitted effect of over 55% in size; also: potency is read from the fitted curve at half-maximal effect). The essentials:
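HaCaT ARE reporter line, 1,500 cells/well; 5 h settle, 37 C/5% CO2; cpd in DMSO pinned; 23 h exposure; CellTiter-Fluor, 1 h; fluorescence.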
For orientation: In qHTS, concentration-response curves come from the screen itself.

A short description of assay [2]: G protein-coupled receptor (GPCR) small molecule agonists, calcium flux assay: HEK293 wild type cell line counter screen (AID 1920065). In outline:
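Kinetic fluorescence at Ex/Em 480/540, recorded every second over 3 min, served as the read-out after compound addition. Each compound was tested at 15 concentrations in triplicate on cells pre-loaded with calcium dye for 1 h.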
For orientation: A change in cytosolic calcium serves as a functional read-out for many receptors and channels.

A short description of assay [3]: p53 small molecule agonists, cell-based qHTS assay with human liver microsomes (AID 1963577). The essentials: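 Compounds act here after metabolic activation: human liver microsomes and NADPH, both at 0.5 mg/mL final, were co-added to p53RE-bla cells. Incubation ran 16 h at 37 C, followed by LiveBLAzer detection.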
Assay [4] can be described thus: p53 small molecule agonists, cell-based qHTS assay with rat liver microsomes (AID 1963578). In outline:
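Read-out is beta-lactamase reporter fluorescence (LiveBLAzer, 2 h, room temperature, dark) in p53RE-bla cells treated 16 h at 37 C with compound, rat liver microsomes and NADPH, both 0.5 mg/mL final.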

The nature of assay [5]: p53 small molecule agonists, cell-based qHTS assay with human liver microsomes: qHTS cell viability counter screen (AID 1963579). Also: nearly all actives have a fitted effect of over 45% in size. Also: potency is read from the fitted curve at half-maximal effect. The essentials: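 Cells carrying the p53 response-element beta-lactamase reporter are treated for 16 h at 37 C with test compounds in the presence of human liver microsomes and NADPH (both 0.5 mg/mL final); ATP-based CellTiter-Glo luminescence then reports viability.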

Assay [6] can be described thus: p53 small molecule agonists, cell-based qHTS assay with rat liver microsomes: qHTS cell viability counter screen (AID 1963580). Also: nearly all actives have a fitted effect of over 45% in size. Also: potency is read from the fitted curve at half-maximal effect. In outline: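 Viability is assessed in parallel with the p53 reporter read: HCT-116 p53RE-bla cells receive compounds plus rat microsomes and NADPH (0.5 mg/mL final apiece), incubate 16 h at 37 C, and then CellTiter-Glo luminescence is recorded.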

The nature of assay [7]: p53 small molecule agonists, cell-based qHTS assay: qHTS cell viability counter screen (AID 1963581). Also: nearly all actives have a fitted effect of over 45% in size. Also: potency is read from the fitted curve at half-maximal effect. In outline: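 HCT-116 p53RE-bla cells, 4,000/well, plated 5 h before compound pin transfer; 16 h at 37 C; bla substrate 2 h RT; then CellTiter-Glo, 30 min RT, luminescence.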
Assay [8] can be described thus: p53 small molecule agonists, cell-based qHTS assay (AID 1963582; active = well fitted activation curve with a large enough effect in the signal ratio in the repeat runs, not every such curve was filed as active; the % refers to the signal ratio). The essentials:
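Reporter line: p53RE-bla. Pre-incubation 5 h, 37 C, 5% CO2; compound (DMSO, pin tool) 16 h, 37 C; B/G FRET substrate 2 h RT; fluorescence intensity read.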

For assay [9], the target named is 5-hydroxytryptamine receptor 2A (Homo sapiens) (UniProt P28223). The assay is described as follows: 5-hydroxytryptamine receptor 2A (HTR2A) small molecule antagonists, cell-based qHTS assay (AID 1963586). Also: nearly all actives have a fitted effect of over 45% in size. The essentials:
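Antagonist-mode intracellular calcium assay: DOI (4 nM) added after 5 min compound pre-incubation at room temperature to dye-loaded HTR2A-CHO cells. Fluorescence followed for 3 min, sampled every second.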

Assay [10] shares this target. As to the kind of experiment: 5-hydroxytryptamine receptor 2A (HTR2A) small molecule agonists, cell-based qHTS assay (AID 1963587). Also: nearly all actives have a fitted effect of over 30% in size. Also: potency is read from the fitted curve at half-maximal effect. In outline:
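CHO cells stably expressing human HTR2A, plated 18 h, loaded with calcium dye 1 h at 37 C. Agonist mode: compounds added and intracellular calcium fluorescence recorded kinetically for 2 min at 1 sec intervals.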

Assay [11] deals with Muscarinic acetylcholine receptor M1 (Homo sapiens) (UniProt P11229). The assay is described as follows: Cholinergic receptor muscarinic 1 (CHRM1) small molecule antagonists, cell-based qHTS assay (AID 1963588). Also: nearly all actives have a fitted effect of over 40% in size. In outline:
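CHRM1-CHO calcium-flux assay, antagonist mode. Cells were seeded 18 h, dye-loaded 1 h at 37 C and given compound for 5 min at RT, then acetylcholine was added at 50nM. FDSS fluorescence was read 3 min; 15 concentrations, three runs.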

Assay [12] shares this target. The assay is described as follows: Cholinergic receptor muscarinic 1 (CHRM1) small molecule agonists, cell-based qHTS assay (AID 1963589). Also: nearly all actives have a fitted effect of over 35% in size. Also: potency is read from the fitted curve at half-maximal effect. In outline:
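Human M1 in stable CHO line; 18 h plating, 1 h dye load 37 C; cpd added (agonist mode); Ca2+ fluorescence kinetic read, 1 s intervals; 15 conc, 3 runs.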

Assay [13] in a line: cAMP Responsive Elements (CRE) small molecule agonists, cell-based qHTS assay (AID 1963590). In outline: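 HEK 293T CRE-bla, 2,000 cells/well, 18 h preincubation 37 C/5% CO2; cpds (DMSO) pinned, 3 h; LiveBLAzer B/G FRET substrate, 2 h RT.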
Assay [14] can be described thus: cAMP Responsive Elements (CRE) small molecule antagonists, cell-based qHTS assay (AID 1963591; active = well fitted inhibition curve with a large enough effect in the signal ratio in the repeat runs, not every such curve was filed as active; the % refers to the signal ratio). The essentials:
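Beta-lactamase reporter read by FRET substrate (LiveBLAzer B/G) after 2 h at room temperature. CRE-bla HEK293T cells had received compound plus 0.25 uM (final) NKH477 for 3 h at 37 °C.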

For assay [15], the target named is Beta-2 adrenergic receptor (Homo sapiens) (UniProt P07550). As to the kind of experiment: Adrenergic beta2 receptor (ADRB2) small molecule antagonists, cell-based qHTS assay (AID 1963592). Also: series mostly up to about 92 µM; nearly all actives have a fitted effect of over 50% in size. The essentials: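 Cells (CHO, stable ADRB2 overexpression) incubated 18-20hr at 37C; compounds added from DMSO; agonist mix (1nM isoproterenol, 100uM IBMX, 25uM Ro-20-1724) added; 0.5hr RT; d2-cAMP and anti-cAMP-cryptate added; 1hr RT; 665/615 nm read.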
Chain of Beta-2 adrenergic receptor (Homo sapiens) (P07550 whole entry, looked up): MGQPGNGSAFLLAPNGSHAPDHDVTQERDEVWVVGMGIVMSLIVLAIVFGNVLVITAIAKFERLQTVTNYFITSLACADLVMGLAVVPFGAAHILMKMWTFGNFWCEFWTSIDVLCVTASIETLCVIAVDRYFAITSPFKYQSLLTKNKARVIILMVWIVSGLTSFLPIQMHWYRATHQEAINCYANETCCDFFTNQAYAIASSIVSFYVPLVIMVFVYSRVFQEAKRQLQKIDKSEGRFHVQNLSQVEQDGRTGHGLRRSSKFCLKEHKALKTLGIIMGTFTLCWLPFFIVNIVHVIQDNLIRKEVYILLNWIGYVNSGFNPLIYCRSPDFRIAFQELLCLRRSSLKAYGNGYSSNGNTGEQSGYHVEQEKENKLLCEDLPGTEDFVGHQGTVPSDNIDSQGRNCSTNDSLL

The target is the same in assay [16]. The assay is described as follows: Adrenergic beta2 receptor (ADRB2) small molecule agonists, cell-based qHTS assay (AID 1963593).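 Also: CHO cells stably overexpressing human ADRB2.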 The essentials:
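CHO cells stably over-expressing ADRB2 were plated overnight at 37C, then dosed with compounds plus a stimulation mix containing 100uM IBMX and 25uM Ro-20-1724 for 0.5hr at room temperature. cAMP was measured by HTRF competition, 1hr.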

Assay [17] deals with D(2) dopamine receptor (Homo sapiens) (UniProt P14416). The assay is described as follows: Dopamine D2 receptor (DRD2) small molecule agonists, cell-based qHTS assay (AID 1963594). Also: nearly all actives have a fitted effect of over 35% in size. In outline:
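HEK293 cells stably expressing human DRD2, pre-treated with PDE inhibitor Ro20-1724 (0.1 mM final) and compound 10 min at room temperature, then stimulated with NKH477 (200nM […]) for 30 min. cAMP read by HTRF (665/620 nm).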

The target is the same in assay [18]. As to the kind of experiment: Dopamine D2 receptor (DRD2) small molecule antagonists, cell-based qHTS assay (AID 1963595; active = well fitted inhibition curve with a large enough effect in the signal ratio in the repeat runs, with a control signal flat; the % refers to the signal ratio; also: potency is read from the fitted curve at half-maximal effect). The essentials:
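Antagonism was scored as restored cAMP in HEK293-DRD2 cells. These cells were stimulated with 200 nM NKH477 and 12 nM quinpirole for 30 min at room temperature, in the presence of 0.1 mM Ro20-1724.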

Assay [19] concerns the target KiSS-1 receptor (Homo sapiens) (UniProt Q969F8). The assay is described as follows: Human kisspeptin (KISS1R) small molecule agonists, calcium flux assay in KISS1R-HEK293 cells (AID 1920064; active = well fitted curve in the direction sought with a large enough effect in the repeat runs; an effect the other way counts as inactive or inconclusive). The essentials: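 Stable human KISS1R HEK293 line; 18 h plating, 37 C/5% CO2; calcium dye 1 h 37 C; compound pin transfer; kinetic fluorescence Ex/Em 480/540, 3 min.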

Structures are written as SMILES. “And” between values parts separate entries of the source, which are not always exact repeats. Equal entries are not always repeated. Records with an inconclusive call do not appear. The source holds several records for some structures; these can differ, active in one and inactive in another. The source made the active and inactive calls. Unless noted, calls follow the shape of the full dose curve.
% is scaled to controls: 0 for no effect and ±100 for the full control effect.

Chain of Muscarinic acetylcholine receptor M1 (Homo sapiens) (P11229 whole entry, looked up): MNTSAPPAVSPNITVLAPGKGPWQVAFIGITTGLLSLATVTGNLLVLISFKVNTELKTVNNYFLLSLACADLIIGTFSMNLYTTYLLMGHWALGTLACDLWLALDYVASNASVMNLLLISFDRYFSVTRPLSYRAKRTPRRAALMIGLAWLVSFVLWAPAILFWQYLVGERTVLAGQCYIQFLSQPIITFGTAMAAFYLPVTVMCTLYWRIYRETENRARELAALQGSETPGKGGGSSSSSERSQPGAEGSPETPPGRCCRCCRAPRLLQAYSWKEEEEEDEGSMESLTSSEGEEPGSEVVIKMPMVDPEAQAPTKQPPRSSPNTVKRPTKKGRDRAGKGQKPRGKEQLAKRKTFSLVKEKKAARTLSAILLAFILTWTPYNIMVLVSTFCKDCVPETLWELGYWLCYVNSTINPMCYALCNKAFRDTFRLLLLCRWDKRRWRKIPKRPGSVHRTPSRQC
Chain of 5-hydroxytryptamine receptor 2A (Homo sapiens) (P28223 whole entry, looked up): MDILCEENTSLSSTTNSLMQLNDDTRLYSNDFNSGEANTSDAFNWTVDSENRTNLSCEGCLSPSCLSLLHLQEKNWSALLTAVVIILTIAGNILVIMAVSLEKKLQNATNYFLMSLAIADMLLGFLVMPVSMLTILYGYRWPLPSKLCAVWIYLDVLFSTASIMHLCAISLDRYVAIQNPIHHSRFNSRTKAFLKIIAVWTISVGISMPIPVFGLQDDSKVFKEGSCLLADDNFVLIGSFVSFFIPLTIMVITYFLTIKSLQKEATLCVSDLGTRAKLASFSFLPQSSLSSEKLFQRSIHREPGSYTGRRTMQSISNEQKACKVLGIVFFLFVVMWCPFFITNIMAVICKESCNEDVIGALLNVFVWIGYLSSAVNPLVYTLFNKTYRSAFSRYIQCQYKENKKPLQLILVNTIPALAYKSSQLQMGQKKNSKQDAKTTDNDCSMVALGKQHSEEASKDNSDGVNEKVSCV
Chain of KiSS-1 receptor (Homo sapiens) (Q969F8 whole entry, looked up): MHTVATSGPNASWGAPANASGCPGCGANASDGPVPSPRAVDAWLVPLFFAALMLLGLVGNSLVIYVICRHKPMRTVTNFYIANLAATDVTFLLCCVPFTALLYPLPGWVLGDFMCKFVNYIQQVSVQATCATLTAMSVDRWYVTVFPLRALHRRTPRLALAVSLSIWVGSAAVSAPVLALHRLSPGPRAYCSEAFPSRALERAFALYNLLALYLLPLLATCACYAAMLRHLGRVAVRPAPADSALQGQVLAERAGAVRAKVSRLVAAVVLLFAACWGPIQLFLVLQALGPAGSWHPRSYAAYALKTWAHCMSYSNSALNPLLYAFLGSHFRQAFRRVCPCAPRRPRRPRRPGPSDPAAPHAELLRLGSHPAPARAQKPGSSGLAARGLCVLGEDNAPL
Chain of D(2) dopamine receptor (Homo sapiens) (P14416 whole entry, looked up): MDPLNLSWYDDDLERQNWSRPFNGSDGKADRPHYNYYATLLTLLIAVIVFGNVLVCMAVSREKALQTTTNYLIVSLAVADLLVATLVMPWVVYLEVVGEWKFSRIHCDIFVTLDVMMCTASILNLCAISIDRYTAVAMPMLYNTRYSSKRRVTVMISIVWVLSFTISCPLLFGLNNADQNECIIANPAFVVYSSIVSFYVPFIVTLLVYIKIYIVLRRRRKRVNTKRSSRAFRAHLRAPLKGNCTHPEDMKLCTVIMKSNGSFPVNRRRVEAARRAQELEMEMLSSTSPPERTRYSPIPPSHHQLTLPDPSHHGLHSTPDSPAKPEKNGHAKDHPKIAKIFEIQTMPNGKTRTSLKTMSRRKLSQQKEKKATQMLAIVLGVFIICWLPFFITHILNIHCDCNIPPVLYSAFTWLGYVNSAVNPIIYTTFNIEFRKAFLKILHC

As to `COCCl`, the Potency entry in assay [1], in assay [2], in [3], in assay [4], in assay [5] and in [6] was “inactive” each time. The Potency entry in [7], in [8], in assay [9], in assay [11], in [13] and in assay [14] was “inactive” each time. Moreover, the Potency result in assay [15], in [16], in assay [17] and in assay [18] was “inactive” each time. In addition, the Potency is 22.7 µM (active) and inactive in [10]; 50.9 µM (active) and inactive in assay [12].
Take `CCCCC(CC)C(=O)Cl` (stereo not drawn): the Potency entry in [1], in assay [19], in [2], in [3], in assay [6] and in [7] was “inactive” each time. In addition, the Potency entry in [8], in assay [9], in assay [10], in assay [11], in assay [12] and in assay [13] was “inactive” in each case. Also, the Potency result in assay [14], in assay [15], in assay [16], in assay [17] and in assay [18] was “inactive” each time.
For the molecule `CCCCCCCCCCCCCCCCCC(=O)O`, the Potency entry in assay [1], in assay [19], in [2], in assay [5], in assay [6] and in assay [7] was “inactive” each time. Also, the Potency result in assay [9], in assay [10], in assay [11], in [12], in assay [13] and in [14] was “inactive” each time. The Potency entry in assay [15], in [16] and in assay [17] was “inactive” each time.
As to `NNC(=O)c1ccccc1`, the Potency entry in assay [1], in assay [19], in assay [3], in [4], in assay [6] and in assay [7] was “inactive” throughout. The Potency result in assay [9], in assay [10], in assay [11], in [12], in assay [14] and in [18] was “inactive” throughout.
For the molecule `ClC(Cl)=C(Cl)C(Cl)=C(Cl)Cl`, the Potency result in assay [1], in assay [19], in assay [2], in [5], in assay [6] and in assay [7] was “inactive” throughout. Further, the Potency entry in assay [9], in [10], in [11], in assay [12], in [13] and in [14] was “inactive” in each case. The Potency result in [15], in [17] and in assay [18] was “inactive” each time.
Consider `CC(C)CC(C)(c1ccc(O)cc1)c1ccc(O)cc1`, for which the Potency in assay [1] is 27.4 µM (active) and 38.6 µM (active); in [5], “inactive and 36.3 µM (active)”. Further, the Potency entry in assay [19], in assay [2], in [3], in assay [4], in assay [7] and in assay [8] was “inactive” in each case. Besides, the Potency result in assay [11], in [12], in assay [15] and in assay [17] was “inactive” throughout.
Regarding `CCC(=O)c1ccccc1`, the Potency entry in assay [1], in assay [19], in assay [2], in [4], in assay [5] and in assay [6] was “inactive” in each case. The Potency entry in [7], in assay [8], in [9], in [10], in assay [11] and in assay [12] was “inactive” each time. For the same molecule, the Potency entry in assay [13], in assay [14], in [15], in [16], in assay [17] and in [18] was “inactive” in each case.
In the case of `CCCCCCCCCCCCCCCC[n+]1ccccc1`, the Potency in [1] was 29.8 µM (active) [middle of 4 runs]; in [5], 36.3 µM (active) and 40.2 µM (active) and inactive; in assay [6] it was 42.7 µM (active) and inactive; in [7], 45.8 µM (active) and inactive; in assay [18], “inactive and 60.3 µM (active)”. Further, the Potency result in [19], in [3], in assay [4], in [8], in assay [15] and in assay [16] was “inactive” in each case.
